We go through 31 compounds from PubChem BioAssay AID493248 (Broad Institute, 2011).

In all, about 2,300 compounds went through this assay and about 1,400 (61%) were called active. Another 7% or so got no clear call; they are omitted. The rule behind the calls is not given here. So high a share suggests a set chosen from earlier hits. Not all results are given here. Results with a measured potency or affinity are listed apart.

For the experiment, the target named is FAD-linked sulfhydryl oxidase ALR (Homo sapiens) (UniProt P55789). The experiment can be described thus: ALR-catalysed DTT oxidation blockers – biochemical, H2O2 detection, luminescence, cherry-pick, dose response (AID 493248). The settings on record: purified ALR, H2O2 HRP-luminol luminescence; at 10 µM (top of the series).
Chain of FAD-linked sulfhydryl oxidase ALR (Homo sapiens) (P55789 whole entry, looked up): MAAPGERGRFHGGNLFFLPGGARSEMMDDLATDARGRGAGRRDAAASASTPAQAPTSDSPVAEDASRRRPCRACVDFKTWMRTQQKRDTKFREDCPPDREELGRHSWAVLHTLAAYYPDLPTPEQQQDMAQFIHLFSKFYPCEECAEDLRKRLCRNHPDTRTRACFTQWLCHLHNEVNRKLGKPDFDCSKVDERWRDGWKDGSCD
Regarding `CO/N=C/NC(=O)c1ccc([N+](=O)[O-])c(CS(=O)(=O)c2ccc(Cl)cc2)c1`, the activity change, negative = inhibition is 7.26%.

Regarding `Cc1nc([N+](=O)[O-])c(Br)n1CC(=O)c1ccc(Cl)cc1`, the activity change, negative = inhibition was -18.7%. For `Cc1nn(C(C)C(=O)N/N=C/c2ccc(N(C)C)cc2)c(C)c1[N+](=O)[O-]` (stereo unspecified) the value was -45.7%; for `COc1ccccc1-c1c(-c2ccc(O)cc2O)n[nH]c1C(F)(F)F`, 267%. For the compound `COc1cccc(Oc2cn[nH]c2-c2ccc(O)cc2O)c1`, the activity change, negative = inhibition is -53.3%. With `Cc1cc(/C=C2\C(=N)N3N=CSC3=NC2=O)c(C)n1Cc1ccccc1` the figure was -36.4%; with `Cn1nnnc1SCc1csc(Nc2ccccc2)n1`, -51.7%; with `CCN1C(=O)/C(=C/N(C)C)c2ccccc21`, 14.1%.

For the compound `Cc1ccc(-c2nc(-c3ccc(Cl)cc3)sc2CC(=O)O)c(C)c1`, the activity change, negative = inhibition was -95.8%.

Regarding `Cc1ccc(-c2sc(-c3cccnc3)nc2CC(=O)O)cc1`, the activity change, negative = inhibition is -3.54%. For `CCCCC(=O)Nc1ccnc(-c2cccnc2)n1` the value was 34%; for `CN(C)c1cccc2c(/C=N/O)ccc(N(C)C)c12`, 3.9%.

Regarding `O=C(Cc1cccs1)N/N=C\c1ccc(O)cc1`, the activity change, negative = inhibition is -96.8%. In the case of `Cc1ccc(C(=O)Nc2cccc([N+](=O)[O-])c2)cc1S(=O)(=O)Nc1ccc(C(=O)O)cc1`, the activity change, negative = inhibition was -15%. With `COc1cccc2sc(Nc3nnc(-c4ccccc4Cl)o3)nc12`, the activity change, negative = inhibition was -55.9%. With `Cc1noc(C(=O)N2CCN(c3ccccc3)CC2)c1Cl` the figure was -27.4%; with `Cc1onc(C(=O)N2CCN(c3ccccc3)CC2)c1[N+](=O)[O-]`, -51.4%. As for `c1ccc2c(c1)CC(N1CCCCC1)c1ccccc1N2` (stereo unspecified), the activity change, negative = inhibition was -14.9%. With `C=CCNC(=O)c1ccccc1S(=O)c1ccccc1C#N` (stereo unspecified) the figure was -6.74%; with `Nc1nc(CN2CCN(C(=O)c3ccco3)CC2)nc(Nc2cccc(Cl)c2)n1`, -24.8%; with `CN1CCN(S(=O)(=O)c2ccc(N)cc2)CC1`, -29.3%. With `Brc1ccc(-c2ncc3ccccn23)cc1` the figure was -33.1%; with `Cc1nn(C)c(Sc2ccccc2N)c1[N+](=O)[O-]`, -39.9%; with `O=C(O)c1ccccc1CSC1=NCCS1`, -98.5%.

In the case of `O=[N+]([O-])c1ccc2c(c1)CNc1ccccc1O2`, the activity change, negative = inhibition was -57.2%. For `CC(=O)Nc1ccc(SC[C@H](CC(C)C)N2CCN(CC(C)C)CCC2=O)cc1` the value was 0.961%. `O=C(O)c1ccc(-n2c(/C=C/c3cccc([N+](=O)[O-])c3)nc3ccccc3c2=O)cc1`: the activity change, negative = inhibition was -30.3%.

With `CC1CCN(CCCNC(=O)c2ccc(CSCc3cccc(Cl)c3)o2)CC1`, the activity change, negative = inhibition came out at 26.9%. For `O=C(c1ccc(CS(=O)Cc2ccccc2Cl)o1)N1CCN(c2cccc(Cl)c2)CC1` (stereo unspecified) the value was 45.7%.

For `COc1cccc(N2CCN(C(=O)c3cc(C)oc3C)CC2)c1`, the activity change, negative = inhibition is -48.7%. For `O=C(c1ccc(CS(=O)(=O)c2ccc(Br)cc2)o1)N1CCCC1`, the activity change, negative = inhibition is 43.5%.
